Screening results (PubChem BioAssay)
pAkt inh: Akt phosphorylation inhibition; Neuro2A IGF-stimulated pAkt S473 HTRF, 20 min; stronger effect = lower value; activity change, % for hits at 50 µM; 360,000 compounds, 0.32% hits; in the data active = activity change below about -80%; inconclusive = mostly about -51% to -80%; note: % is set by controls: 0 for no effect and ±100 for the full control effect
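Neuro2A cells (4,500/well, DMEM with 0.5% FBS) were treated with compound at a single 50 µM final concentration, stimulated with 6 nM IGF for 20 min at 37 °C, and lysed. Phospho-Akt Ser473 was read by HTRF as 665/615 ratio ×10^4.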
MLL CXXC-DNA inh: inhibitors of human MLL CXXC domain-DNA interaction; 290,000 compounds, 0.037% hits; AID 2662; Q03164; MLL-CXXC / FITC-HOXA9 DNA fluorescence polarization; Potency, µM (series often up to 115 µM), without a hit: at the top dose activity change, negative = inhibition, usual class: inhibitors; active = well fitted inhibition curve with a large enough effect in the polarisation, with a control signal flat, not every such curve was filed as active; inconclusive = small, poorly fitted or top-dose-only effect, or effect the other way, or a change in a side signal; inactive = no such curve, though single readings can be large or run the other way; the % refers to the polarisation; note: potency is the fitted concentration of half-maximal effect
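Purified MLL-CXXC (added from a 7 uM solution) was preincubated 5 min at ambient with pinned compounds in 50 mM Tris-HCl pH 7.5, 50 mM NaCl, 1 mM DTT, 0.05% BSA. Fluorescein-labeled HOX-A9 DNA (50 nM solution) followed, 30 min, then polarization read.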
Menin MLL FP FL: menin-MLL binding inhibition, fluorescein peptide; Fluorescence polarization, fluorescein-MLL peptide displacement from menin; FP activity change, % at 61.4 µM; 290,000 tested, under 10 active; active = well fitted curve in the direction sought with a large enough effect in the polarisation, not every such curve was filed as active; inconclusive = small, poorly fitted or top-dose-only effect, or effect the other way, or a change in a side signal; inactive = no such curve, though single readings can be large or run the other way; the % refers to the polarisation; note: % of control where 0% means no effect
Menin MLL FP TR: displaces Texas Red mutant MLL peptide from human menin; Potency, µM (doses to about 61.6 µM), for inactives: at the highest dose FP activity change, negative = inhibition, hits mostly inhibitors; O00255; Menin + Texas Red MLL mutant peptide, fluorescence polarization; 270,000 compounds, 0.23% hits; active = well fitted inhibition curve with a large enough effect in the polarisation, with a control signal flat, not every such curve was filed as active; inconclusive = small, poorly fitted or top-dose-only effect, or effect the other way, or a change in a side signal; inactive = no such curve, though single readings can be large or run the other way; the % refers to the polarisation; note: potency is the fitted concentration of half-maximal effect; % of control where 0% means no effect
LDHA inh: LDHA (human) enzyme inhibition; 480,000 compounds, 0.15% hits; purified LDHA, NADH/diaphorase-resazurin fluorescence; stronger effect = lower value; activity change, % (values are at about 110 or 230 µM); P00338; in the data active = activity change below about -30%; inconclusive = mostly about -25% to -30%;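 note: plate controls were DMSO wells for no effect and wells without enzyme for full effect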
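Human LDH5 (2 nM) was incubated with 0.06 mM NADH and 0.2 mM pyruvate for 5 min at room temperature in Tris pH 7.4. Remaining NADH was coupled through diaphorase/resazurin, and resorufin fluorescence was read at 0 and 20 min.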
IDH1 R132H inh: blocks human mutant IDH1 R132H enzyme. O75874. IDH1-R132H enzyme, NADPH consumption, diaphorase/resazurin fluorescence. Potency, µM (doses to about 76.6 µM), for inactives: at the highest dose activity change, negative = inhibition, hits mostly inhibitors. 390,000 compounds, 0.093% hits. AID 602179; note: potency is the fitted concentration of half-maximal effect; % is set by controls: 0 for no effect and ±100 for the full control effect; nearly all actives have a fitted effect of over 65% in size
Target sequence (O75874 whole entry R132H, stated change not applied): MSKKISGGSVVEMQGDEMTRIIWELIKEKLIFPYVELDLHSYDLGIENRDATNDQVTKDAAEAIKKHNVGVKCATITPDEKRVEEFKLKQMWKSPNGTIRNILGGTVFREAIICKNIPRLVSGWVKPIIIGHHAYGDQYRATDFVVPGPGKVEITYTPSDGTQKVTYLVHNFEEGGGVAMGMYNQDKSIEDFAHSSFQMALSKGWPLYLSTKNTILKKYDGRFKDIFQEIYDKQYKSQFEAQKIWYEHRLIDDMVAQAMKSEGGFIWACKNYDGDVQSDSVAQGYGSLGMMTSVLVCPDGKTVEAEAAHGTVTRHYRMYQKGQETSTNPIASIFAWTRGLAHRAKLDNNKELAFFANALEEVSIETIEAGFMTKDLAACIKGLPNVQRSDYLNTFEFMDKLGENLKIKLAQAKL
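IDH1-R132H (0.5 ug/mL) preincubated 30 min with compound, then NADPH (0.016 mM) and alpha-KG (2 mM) added; 80 min at RT, pH 7.5. Remaining NADPH coupled via diaphorase/resazurin to fluorescence (540/590 nm); concentration-response curves normalized to no-enzyme control.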
MLL CXXC Fl: inhibitors of human MLL CXXC domain-DNA interaction; shares compounds with MLL CXXC-DNA inh; MLL CXXC-DNA binding, fluorescein FP; Potency, µM (series often up to 345 µM), inactives show at the top dose activity change, negative = inhibition, most hits filed as inhibitors; 200 compounds, 70% hits; note: potency is the fitted concentration of half-maximal effect; nearly all actives have a fitted effect of over 80% in size
MLL CXXC FP-TR: disrupts human MLL CXXC domain binding to DNA, Texas Red; shares compounds with MLL CXXC-DNA inh; MLL CXXC-DNA binding, Texas Red fluorescence polarization; Potency, µM (series often up to 345 µM), for the others: at the highest dose activity change, negative = inhibition, actives largely listed as inhibitors; 200 compounds, 40% hits; note: potency is the fitted concentration of half-maximal effect; % is set by controls: 0 for no effect and ±100 for the full control effect; nearly all actives have a fitted effect of over 75% in size
MLL CXXC TRF: disrupts human MLL CXXC domain binding to DNA by HTRF. 210 compounds, 30% hits. AID 624162. Potency, µM (series often up to 172 µM), for the others: at the top dose activity change, negative = inhibition, actives largely listed as inhibitors. shares compounds with MLL CXXC-DNA inh. MLL CXXC-DNA binding, HTRF, biochemical; note: % is set by controls: 0 for no effect and ±100 for the full control effect; nearly all actives have a fitted effect of over 80% in size
Numbers without * were called inactive; i = inactive; ? = inconclusive; / = no result given. Shown are actives, neighbours in structure and some others; about 0.54% of the full set was active somewhere. Unless noted, calls come from the whole dose curve; as a rule, active = well fitted inhibition curve with a large enough effect; inconclusive = small, poorly fitted or top-dose-only effect; inactive = no such curve, though single readings can be large or run the other way.

SMILES	pAkt inh	MLL CXXC-DNA inh	Menin MLL FP FL	Menin MLL FP TR	LDHA inh	IDH1 R132H inh	MLL CXXC Fl	MLL CXXC FP-TR	MLL CXXC TRF
O=c1[nH]c(O)c(/C=C2\C=NN=C2c2ccccc2)c(=O)[nH]1	i	?	5.7	3.4%	3.8	10.1%	4.7%	126µM*	48.5µM*
CCCCCCCCCC[N+](C)(C)CCCCCCCCCC	/	23.8%	1.9	-24.4%	/	/	/	/	/
CCc1ccccc1NC(=O)NNS(=O)(=O)c1cc(C)ccc1C	i	14.1µM*	0.4	-1.2%	-1.2	-2.9%	?	-24.2%	0.0%
Cc1ccc(N2C(=O)NC(=O)/C(=C\c3cn(CC(=O)O)c4ccccc34)C2=O)cc1	i	?	16.4	56.7%	3.3	15.8%	14.2µM*	71.1µM*	-60.1%
Cc1cc(/C=C2\C(=O)NC(=O)N(c3ccccc3F)C2=O)c(C)n1-c1cc(C(=O)O)cc(C(=O)O)c1	i	12.6µM*	7.9	26.0%	-0.9	3.9%	7.97µM*	22.5µM*	24.3µM*
COc1ccc(C=C2C(=O)NC(=S)NC2=O)cc1	i	/	/	/	-16.7	5.9%	/	/	/
CN(C)c1ccc(C=C2C(=O)NC(=O)NC2=O)cc1[N+](=O)[O-]	i	-7.7%	-0.5	13.9%	-8.9	-0.1%	/	/	/
O=C(O)Cn1cc(/C=C2\C(=O)NC(=O)N(Cc3ccco3)C2=O)c2ccccc21	i	?	?	?	2.5	8.1%	7.11µM*	39.8%	48.5µM*
COc1cc(C=C2C(=O)NC(=O)NC2=O)ccc1O	i	?	?	23.5%	0.7	2.7%	56.5µM*	159µM*	122µM*
O=P(O)(O)C(Cl)(Cl)P(=O)(O)O	/	35.5µM*	-4.7	-2.1%	/	/	?	?	24.3µM*
COc1ccc(OCCOc2cccc(C=C3C(=O)NC(=O)NC3=O)c2)cc1	/	?	-1.0	49.4%	/	/	44.8µM*	?	38.5µM*
O=C1NC(=S)NC(=O)C12C(c1ccc(F)cc1)NC(=S)NC2c1ccc(F)cc1 (stereo not given)	-117.9%*	?	1.0	/	-3.4	-4.6%	?	30.7%	-9.9%
O=P(O)(O)CCCl	/	/	-1.0	-6.2%	/	/	/	/	/
Cc1cc(/C=C2\C(=O)NC(=O)N(c3ccccc3)C2=O)c(C)n1-c1ccc(C(=O)O)c(Cl)c1	i	?	15.1	22.9%	0.4	-1.0%	7.1%	113µM*	-2.2%
S=C(NCCc1ccccc1)N1Cc2cc(-c3ccccc3)ccc2-n2nncc2C1	i	/	/	/	-6.0	/	/	/	/
CCOC(=O)C1=C(C)OC(N)=C(C(=O)OC)C12C(=O)Nc1cc(Br)ccc12 (stereo not given)	/	/	/	/	38.5	/	/	/	/
CC(CO)NC(=O)C1C=C2c3cccc4[nH]cc(c34)CC2N(C)C1 (stereo not given)	/	31.6µM*	?	-15.0%	/	/	142µM*	?	24.4%
CCN(CC)c1ccc(/C=C2\C(=O)NC(=O)N(Cc3ccco3)C2=O)cc1	i	1.7%	?	11.4%	-7.2	-1.7%	/	/	/
CCN1C(=O)NC(=O)/C(=C\c2cn(CC(=O)O)c3ccccc23)C1=O	/	?	27.3	24.3%	/	/	/	/	/
CCOc1cc(C=C2C(=O)NC(=O)NC2=O)cc([N+](=O)[O-])c1O	/	31.6µM*	-6.5	?	/	/	20µM*	89.5µM*	19.3µM*
